# Biological target: Proto-oncogene tyrosine-protein kinase receptor Ret (Homo sapiens) (UniProt P07949)
# Conditions: at 1 µM
# 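Note: each listed value is an averaged inhibition figure.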
# Sequence of Proto-oncogene tyrosine-protein kinase receptor Ret (Homo sapiens) (P07949 whole entry): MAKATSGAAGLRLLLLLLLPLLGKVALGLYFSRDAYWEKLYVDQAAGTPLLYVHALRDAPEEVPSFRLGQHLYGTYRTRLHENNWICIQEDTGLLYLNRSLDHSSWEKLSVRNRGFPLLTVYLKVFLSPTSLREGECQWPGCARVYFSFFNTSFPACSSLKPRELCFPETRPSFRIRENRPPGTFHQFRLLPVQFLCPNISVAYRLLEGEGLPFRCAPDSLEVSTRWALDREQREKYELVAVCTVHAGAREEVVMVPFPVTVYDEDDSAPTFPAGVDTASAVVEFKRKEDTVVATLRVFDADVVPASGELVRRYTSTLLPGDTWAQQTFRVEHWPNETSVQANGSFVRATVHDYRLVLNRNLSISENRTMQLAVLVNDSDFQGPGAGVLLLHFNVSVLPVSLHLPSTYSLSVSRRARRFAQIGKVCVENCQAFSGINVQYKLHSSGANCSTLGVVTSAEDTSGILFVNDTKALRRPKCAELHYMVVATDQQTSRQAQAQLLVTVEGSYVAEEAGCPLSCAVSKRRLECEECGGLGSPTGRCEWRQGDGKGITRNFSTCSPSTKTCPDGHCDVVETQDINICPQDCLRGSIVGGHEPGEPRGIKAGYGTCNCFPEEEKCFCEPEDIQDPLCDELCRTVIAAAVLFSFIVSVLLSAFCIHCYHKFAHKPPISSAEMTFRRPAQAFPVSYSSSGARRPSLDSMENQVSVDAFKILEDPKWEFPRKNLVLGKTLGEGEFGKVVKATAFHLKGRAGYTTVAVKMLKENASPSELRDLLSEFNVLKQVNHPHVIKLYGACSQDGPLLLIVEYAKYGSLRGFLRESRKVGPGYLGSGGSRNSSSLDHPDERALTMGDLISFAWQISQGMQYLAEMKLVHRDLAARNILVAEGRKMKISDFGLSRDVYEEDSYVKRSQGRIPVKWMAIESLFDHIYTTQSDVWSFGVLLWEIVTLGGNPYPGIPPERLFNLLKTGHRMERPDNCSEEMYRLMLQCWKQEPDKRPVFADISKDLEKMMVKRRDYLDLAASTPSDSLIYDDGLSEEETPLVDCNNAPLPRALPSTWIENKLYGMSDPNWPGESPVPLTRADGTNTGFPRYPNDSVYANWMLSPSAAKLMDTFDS
row,SMILES,inhibition
1,Nc1ncnc2occ(-c3ccc(NC(=O)Nc4cc(C(F)(F)F)cc(C(F)(F)F)c4)cc3)c12,81.4%
2,CCn1c(-c2nonc2N)nc2c(N3CCCC3)nccc21,20.8%
3,CCn1c(-c2nonc2N)nc2cnc(Oc3cccc(NC(=O)c4ccc(OCCN5CCOCC5)cc4)c3)cc21,10.4%
4,COc1ccccc1Nc1ncc(-c2ccccc2)o1,6.88%
5,Cc1cccc(-c2n[nH]cc2-c2ccc3ncccc3n2)n1,15.1%
6,CC1=C(C(=O)Nc2ccc3[nH]ncc3c2)C(c2ccc(F)cc2)NC(=O)N1 (stereo not drawn),35%
7,CCCN1CCC=C(c2ccc(Nc3nc(Nc4ccccc4C(N)=O)c4cc[nH]c4n3)c(C)c2)C1,24.3%
8,CS(=O)(=O)Nc1ccc(N/C=C2\C(=O)Nc3ccccc32)cc1,49.4%
9,CCN1CCC(CC(=O)Nc2n[nH]c3nc(-c4cccs4)c(Br)cc23)CC1,3.8%
10,CS(=O)(=O)CCNCc1ccc(-c2ccc3ncnc(Nc4ccc(OCc5cccc(F)c5)c(C(F)(F)F)c4)c3c2)o1,3.78%
11,COc1ccc(-c2nn3ncccc3c2-c2ccnc(Nc3ccc(Cl)c(C(F)(F)F)c3)n2)cc1,-0.91%
12,c1cnn2ncc(-c3ccnc(Nc4ccc5c(c4)OCCO5)n3)c2c1,21.9%
13,CCn1c(-c2nonc2N)nc2cncc(C(=O)N3CC[C@H](N)C3)c21,4.11%
14,NCc1ccc(-c2nc(-c3ccc(Cl)c(O)c3)c(-c3ccncc3)[nH]2)cc1,76.6%
15,COc1cc2ncn(-c3cc(OCc4ccccc4C(F)(F)F)c(C(N)=O)s3)c2cc1OC,41.6%
16,COc1ccc(-c2ccncc2)cc1C(N)=O,6.29%
17,Cc1cc(O)cc(C)c1/C=C/c1cncc(-c2nn[nH]n2)c1,9.47%

row,SMILES,inhibition
1,Nc1nc(-c2ccc3c(c2)C(=Cc2cc(Br)c(O)c(Br)c2)C(=O)N3)cs1,12.3%
2,COc1cccc(-n2ncc3c(N/N=C/c4cccc(F)c4)ncnc32)c1,18.3%
3,COC(=O)Nc1nc2cc(Oc3ccc(NC(=O)Nc4cccc(C(=O)O)c4)cc3)ccc2[nH]1,14.1%
4,Cc1nn(C)c2cc(N(C)c3ccnc(Nc4cccc(S(N)(=O)=O)c4)n3)ccc12,39%
5,COc1cc2ncn(-c3cc(OCc4ccccc4Cl)c(C(N)=O)s3)c2cc1OC,60.8%
6,CC(=O)Nc1cccc(C#Cc2cncnc2Nc2ccc(OCc3cccc(F)c3)c(Cl)c2)n1,2.59%
7,COc1ccc(COc2ccc(Cc3cnc(N)nc3N)cc2OC)cc1,9.77%
8,Nc1nc(-c2ccccn2)c(-c2ccc3ncccc3n2)s1,4.76%
9,CC1=C(C(=O)Nc2ccc3[nH]ncc3c2)C(c2ccc3ccccc3c2)CC(=O)N1 (stereo not drawn),65.8%
10,COc1ccc(-c2coc3ncnc(N)c23)cc1,11.7%
11,CS(=O)(=O)CCNCc1nc(-c2ccc3ncnc(Nc4ccc(F)c(Cl)c4)c3c2)cs1,13.1%
12,O=C1Nc2ccc(C(=O)c3ccco3)cc2C1=Cc1cc(Cl)c(O)c(Cl)c1,58.1%
13,COc1cc2ncn(-c3cc(O[C@H](C)c4ccccc4Cl)c(C(N)=O)s3)c2cc1OC,51.8%
14,CS(=O)(=O)CCN(CC#N)Cc1ccc(-c2ccc3ncnc(Nc4ccc(OCc5cccc(F)c5)c(Cl)c4)c3c2)o1,2.76%
15,CC(C)=Cc1cccc2c1/C(=N/Nc1ccc(S(N)(=O)=O)cc1)C(=O)N2,60.7%
16,CCn1c(-c2nonc2N)nc2c(C#CC(C)(C)O)nc(OC[C@@H](N)c3ccccc3)cc21,41.1%

# — ChEMBL document CHEMBL1961873, “Compounds: GSK PKIS; Assays: Nanosyn kinase panel” (2012)
